Reference: PubChem BioAssay (NCI)
About 83,000 compounds went through this panel and 20% of them were active in at least one assay; those are over-represented in the sample as a whole.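 Each cell line was grown in a 96-well plate and treated with one concentration of compound for 48 hours. Values below 10 were considered active.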 A number with no mark means an inactive call. The source made the active and inactive calls.

Legend:
Test in all cases: NCI-60 one-dose screen, 48 h (100 = growth as untreated, 0 = no growth, -100 = all killed)
Conditions in all cases: 10 µM unless noted
SK-MEL-2 melanoma = system: SK-MEL-2 melanoma
EKVX NSCLC = system: EKVX NSCLC
UO-31 renal = system: UO-31 renal
TK-10 renal = system: TK-10 renal
ACHN renal = system: ACHN renal
CAKI-1 renal = system: CAKI-1 renal
A498 renal = system: A498 renal
CCRF-CEM leukemia = system: CCRF-CEM leukemia
MOLT-4 leukemia = system: MOLT-4 leukemia

SMILES | growth (SK-MEL-2 melanoma) | growth (EKVX NSCLC) | growth (UO-31 renal) | growth (TK-10 renal) | growth (ACHN renal) | growth (CAKI-1 renal) | growth (A498 renal) | growth (CCRF-CEM leukemia) | growth (MOLT-4 leukemia)
COc1cc(/C=C2\C(=O)N(CCOc3cc(O)c4c(=O)cc(-c5ccccc5)oc4c3)c3ccccc32)cc(OC)c1O | 74.1% | 83.2% | 63.5% | 109% | 66.9% | 59.3% | 127% | 49.6% | 51.8%
O=C(NC1CCCCCC1)c1ccc2c(=O)n3c(nc2c1)CCCCC3 | 112% | 107% | 99.8% | 104% | 108% | 108% | 99.5% | 98.8% | 128%
CCOC(=O)c1cc(C(=O)c2cc(OC)cc(OC)c2)n2ncccc12 | 19.3% | 49.7% | 47.8% | 63.9% | 53.2% | 34.1% | -3.04% (active) | 24% | 
Cc1ccc(Nc2cc(N)nc(N)n2)cc1 | 112% | 95.7% | 87.7% | 108% | 102% | 87.1% | 105% | 107% | 91.3%
CCOC(=O)c1c(C)n2c(=O)cc(C)c3c(OC(C)=O)c(OC(C)=O)cc1c32 | 87% | 93.1% | 71% | 96% | 58.3% | 72.2% | 116% | 3.61% (active) | 19.3%
CCN1C(=O)N(CC)C2C1NC(=S)N2/N=C/C=C/c1cccs1 (centres undefined) | 64.1% | 55.1% | 44.9% | 70.3% | 42.4% | 36.5% | 18.4% | 12.1% | 20.4%
CC(=O)OCC(=O)O[C@@H]1C[C@]2(C(C)C)O[C@@]1(C)[C@@H]1CC[C@@H](C)[C@H]1[C@@H]2OC(=O)/C=C/c1ccccc1 | 90.9% | 68.9% | -83.3% (active) | 81.1% | -4.65% (active) | -2.07% (active) | -92.5% (active) | 70.7% | 74.5%
CCOc1ccc(N2C(=O)CCSC2=S)cc1 | 102% | 95.5% | 85.5% | 96.3% | 101% | 96.4% |  | 108% | 104%
C=C(C)[C@@H]1CC[C@]2(C(=O)NC(C)=O)CC[C@]3(C)[C@H](CC[C@@H]4[C@@]5(C)CCCNC(C)(C)[C@@H]5CC[C@]43C)[C@@H]12 | -34.6% (active) | 68.8% | 49.7% | 10.6% | -30.1% (active) | 71.8% | 88.6% | 1.24% (active) | -13.1% (active)
C#CC#CC#CC#CC#CC#CC#CC#CC[C@@H]1OC[C@H](COC(=O)O[C@@H](C(=O)O[C@H]2C[C@@]3(O)[C@@H](OC(=O)c4ccccc4)[C@@H]4[C@]5(OC(C)=O)CO[C@@H]5C[C@H](O)[C@@]4(C)C(=O)[C@H](OC(C)=O)C(=C2C)C3(C)C)[C@@H](NC(=O)c2ccccc2)c2ccccc2)O1 | 44.2% | 65.8% | 99.6% | 93.3% | 79.3% | 71% | 21.3% | 13.8% | 30.9%
Cc1ccc2c(n1)C[C@H](C(C)(C)O)CC[C@H]2C | 99.9% | 92.4% | 90.6% | 97.5% |  | 92.8% | 98.1% | 106% | 103%
N/C(=N\c1nc2ccccc2s1)NC(=O)Nc1ccccc1 | 30.2% | 54% | 46.3% | 75.3% | 55.7% | 44.3% | 42.7% | 12.5% | 27.8%
C=C(C)[C@@H]1CCC[C@]2(C(=O)OC)CC[C@]3(C)[C@@H](CC[C@@H]4[C@@]5(C)CCCNC(C)(C)[C@@H]5CC[C@]43C)[C@@H]12 | 94% | 88.2% | 57.7% | 90.4% | 88.2% | 73.3% | 106% | 84% | 76.9%
COc1ccc(C2=NN3C(C2)c2cc(Br)ccc2OC3c2ccncc2)cc1 (centres undefined) | 97.5% | 83.6% | 44.6% | 98.6% | 80.7% | 45.2% | 95.6% | 70% | 68.5%
C#Cc1cccc(Nc2ncnc3ccc(-c4cnc(Cl)c(NS(C)(=O)=O)c4)cc23)c1 | -73.6% (active) | -46.3% (active) | -80.8% (active) | -72.8% (active) | 13.4% | -31.9% (active) | -76.8% (active) | 7.99% (active) | -11.7% (active)
CN(C)C(=O)OCc1ccc2c(Cl)cc(Cl)c(O)c2n1 | 50.1% | 30.5% | 27.2% | 64.2% | 27.2% | 18.6% | 68% | 23% | 22.1%
CC(C)(C)n1cc(-c2ccnc(NCCNS(=O)(=O)c3ccc(Br)cc3)c2)c(-c2cccc(O)c2)n1 | 30.3% | 43.4% | 22.7% | 55.6% | 25% | 29.1% | 11.5% | 27.7% | 12.9%
CC1=C2[C@@H](CC1)[C@]1(C)O[C@@](C(C)C)(C[C@H]1OC(=O)CO)[C@H]2OC(=O)CCCc1ccccc1 | 66.8% | 94.1% | 39.6% | 88.4% | 56.7% | 59.8% | 59.3% | 31.8% | 23.5%
